Drawing on US20240200044, “EVOLUTION OF TALENS” (President and Fellows of Harvard College, published 2024), this text covers binding signal for one sequence.

The experiment concerns the target CBX8-directed TALE-omega K59E (synthetic construct, UniProt Q56830 SEQ:41-724, K59E). The experiment is described as follows: one_hybrid; versus canonical CBX8 TALE. The following applies: tags: N-terminal FLAG-NLS, C-terminal RNAP omega; dsDNA, one strand shown.

Sequence TTCAGGAGGGCTTCGGC returned a binding signal of 2 fold decrease.
